The supplement of paper PMC8728848
The full list was thinned out, with the strongest signals kept by preference.

Key:
Test in all cases: glycan array binding signal (z-score within array); higher = stronger binding
Details in all cases: glycan notation: IUPAC condensed, linker removed
[1] = molecular target: Fuc(a1-2)Gal6S(b1-4)Glc6S
Method in brief: (§1)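 Glycan array data were curated from 3228 arrays in the Consortium for Functional Glycomics database and kept only where the protein sequence was available. Glycan names were converted to IUPAC-condensed notation, and columns mapping to the same glycan were averaged. The binding signal is a within-array Z-score, averaged across arrays of the same protein sequence at different concentrations or buffers and across linkers. Negative Z-scores can be read as non-binding.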

[2] = molecular target: Fuc(a1-2)[Gal(a1-3)]Gal(b1-3)GlcNAc(b1-3)GalNAc
Method in brief: as §1

[3] = molecular target: Fuc(a1-2)[Gal(a1-4)]Gal(b1-4)GlcNAc
Method in brief: as §1

[4] = molecular target: Fuc(a1-2)[GalNAc(a1-3)]Gal(b1-3)GalNAc(b1-3)Gal(a1-4)Gal(b1-4)Glc
Method in brief: as §1

[5] = molecular target: Fuc(a1-2)[GalNAc(a1-3)]Gal(b1-3)GlcNAc(b1-2)Man(a1-3)[Fuc(a1-2)[GalNAc(a1-3)]Gal(b1-3)GlcNAc(b1-2)Man(a1-6)]Man(b1-4)GlcNAc(b1-4)GlcNAc
Method in brief: as §1

[6] = molecular target: Fuc(a1-2)[GalNAc(a1-3)]Gal(b1-4)[Fuc(a1-3)]GlcNAc
Method in brief: as §1

[7] = molecular target: Fuc(a1-3)[Gal(b1-4)]GlcNAc(b1-2)Man(a1-3)[Fuc(a1-3)[Gal(b1-4)]GlcNAc(b1-2)Man(a1-6)]Man(b1-4)GlcNAc(b1-4)[Fuc(a1-6)]GlcNAc
Method in brief: as §1

[8] = molecular target: Fuc(a1-3)[Gal(b1-4)]GlcNAc(b1-3)Gal(b1-4)[Fuc(a1-3)]GlcNAc
Method in brief: as §1

Gal(a1-2)Gal = molecular target: Gal(a1-2)Gal
Method in brief: as §1

[9] = molecular target: Gal(a1-3)Gal(b1-4)GlcNAc(b1-2)Man(a1-3)[Gal(a1-3)Gal(b1-4)GlcNAc(b1-2)Man(a1-6)]Man(b1-4)GlcNAc(b1-4)GlcNAc
Method in brief: as §1

[10] = molecular target: Gal(b1-3)GlcNAc(b1-2)Man(a1-3)[GlcNAc(b1-4)][Gal(b1-3)GlcNAc(b1-2)Man(a1-6)]Man(b1-4)GlcNAc(b1-4)GlcNAc
Method in brief: as §1

[11] = molecular target: Gal(b1-3)GlcNAc(b1-3)Gal(b1-3)GlcNAc
Method in brief: as §1

[12] = molecular target: Gal(b1-3)[Fuc(a1-4)]GlcNAc
Method in brief: as §1

[13] = molecular target: Gal(b1-3)[Fuc(a1-4)]GlcNAc(b1-3)Gal(b1-3)[Fuc(a1-4)]GlcNAc
Method in brief: as §1

[14] = molecular target: Gal(b1-3)[GlcNAc(b1-6)]GalNAc
Method in brief: as §1

[15] = molecular target: Gal(b1-4)GlcNAc(b1-2)Man(a1-3)[Gal(b1-4)GlcNAc(b1-2)Man(a1-6)]Man(b1-4)GlcNAc(b1-4)GlcNAc
Method in brief: as §1

[16] = molecular target: Gal(b1-4)GlcNAc(b1-2)Man(a1-3)[Gal(b1-4)GlcNAc(b1-2)Man(a1-6)][GlcNAc(b1-4)]Man(b1-4)GlcNAc(b1-4)[Fuc(a1-6)]GlcNAc
Method in brief: as §1

[17] = molecular target: Gal(b1-4)GlcNAc(b1-2)Man(a1-3)[Man(a1-6)]Man(b1-4)GlcNAc(b1-4)GlcNAc
Method in brief: as §1

[18] = molecular target: Gal(b1-4)GlcNAc(b1-2)Man(a1-6)[GlcNAc(b1-2)Man(a1-3)]Man(b1-4)GlcNAc(b1-4)GlcNAc
Method in brief: as §1

[19] = molecular target: Gal(b1-4)GlcNAc(b1-2)[Gal(b1-4)GlcNAc(b1-4)]Man(a1-3)[Gal(b1-4)GlcNAc(b1-2)[Gal(b1-4)GlcNAc(b1-6)]Man(a1-6)]Man(b1-4)GlcNAc(b1-4)GlcNAc
Method in brief: as §1

[20] = molecular target: Gal(b1-4)GlcNAc(b1-2)[Gal(b1-4)GlcNAc(b1-6)]Man(a1-6)[Gal(b1-4)GlcNAc(b1-2)Man(a1-3)]Man(b1-4)GlcNAc(b1-4)[Fuc(a1-6)]GlcNAc
Method in brief: as §1

[21] = molecular target: Gal(b1-4)GlcNAc(b1-3)Gal(b1-4)GlcNAc
Method in brief: as §1

[22] = molecular target: Gal(b1-4)GlcNAc(b1-3)Gal(b1-4)GlcNAc(b1-2)Man(a1-3)[Gal(b1-4)GlcNAc(b1-3)Gal(b1-4)GlcNAc(b1-2)Man(a1-6)]Man(b1-4)GlcNAc(b1-4)GlcNAc
Method in brief: as §1

[23] = molecular target: Gal(b1-4)GlcNAc(b1-3)Gal(b1-4)GlcNAc(b1-2)Man(a1-3)[Gal(b1-4)GlcNAc(b1-3)Gal(b1-4)GlcNAc(b1-2)Man(a1-6)]Man(b1-4)GlcNAc(b1-4)[Fuc(a1-6)]GlcNAc
Method in brief: as §1

[24] = molecular target: Gal(b1-4)GlcNAc(b1-3)Gal(b1-4)GlcNAc(b1-3)Gal(b1-4)GlcNAc(b1-2)Man(a1-3)[Gal(b1-4)GlcNAc(b1-3)Gal(b1-4)GlcNAc(b1-3)Gal(b1-4)GlcNAc(b1-2)Man(a1-6)]Man(b1-4)GlcNAc(b1-4)GlcNAc
Method in brief: as §1

[25] = molecular target: Gal(b1-4)GlcNAc(b1-3)Gal(b1-4)GlcNAc(b1-3)Gal(b1-4)GlcNAc(b1-2)Man(a1-3)[Gal(b1-4)GlcNAc(b1-3)Gal(b1-4)GlcNAc(b1-3)Gal(b1-4)GlcNAc(b1-2)Man(a1-6)]Man(b1-4)GlcNAc(b1-4)[Fuc(a1-6)]GlcNAc
Method in brief: as §1

[26] = molecular target: Gal(b1-4)GlcNAc(b1-3)Gal(b1-4)GlcNAc(b1-3)Gal(b1-4)GlcNAc(b1-3)Gal(b1-4)GlcNAc(b1-2)Man(a1-3)[Gal(b1-4)GlcNAc(b1-3)Gal(b1-4)GlcNAc(b1-3)Gal(b1-4)GlcNAc(b1-3)Gal(b1-4)GlcNAc(b1-2)Man(a1-6)]Man(b1-4)GlcNAc(b1-4)GlcNAc
Method in brief: as §1

B1: PX14367A-bth-493-35-493 (Bacteroides thetaiotaomicron) (protein)
chain: VSSDQVAVAGNAERLFNGAWYNLFEYGTTYANIGYRALQCQDDMMASDVVSRPKYGFNSSYQFNDVAIPSDGRTSFAWYLIYKTIDNCNTAISIKGDSEELRQAQGQALALRAFCYLHLVQHYQFTYLKDKDAPCVPIYTEPTTSGTKPKGKSTVAQVYQQIFDDLNLAQDYLTNYVRKGDGQKFKPNTDVVNGLMARAYLLTGQWGEAAKAAEAARKGYSLMTTTAEYEGFNNISNKEWIWGSPQTLSQSDASYNFYYLDATYVGAYSSFMADPHLMDTFVKGDIRLPLFQWMREGYLGYKKFHMRSDDTADLVLMRSAEMYLIEAEAKVRDGVALDQAVAPLNTLRTARGVGNYDVTGKTKEQVIDEILMERRRELWGEGFGITDVLRNQKAVERMALSEDMQKTEVDCWQEGGSFAKRNPLGHWFLNFPDGKAFSANSSYYLYAIPEKEINANPNL
glycan array binding signal (z-score) [1]: -0.358
glycan array binding signal (z-score) [2]: -0.51
glycan array binding signal (z-score) [3]: -0.256
glycan array binding signal (z-score) [4]: -0.668
glycan array binding signal (z-score) [5]: 0.408
glycan array binding signal (z-score) [6]: -0.482
glycan array binding signal (z-score) [7]: -0.25
glycan array binding signal (z-score) [8]: -0.421
glycan array binding signal (z-score) (Gal(a1-2)Gal): -0.084
glycan array binding signal (z-score) [9]: 3.93
glycan array binding signal (z-score) [10]: 1.39
glycan array binding signal (z-score) [11]: -0.152
glycan array binding signal (z-score) [12]: -0.11
glycan array binding signal (z-score) [13]: -0.392
glycan array binding signal (z-score) [14]: -0.406
glycan array binding signal (z-score) [15]: 1.44
glycan array binding signal (z-score) [16]: -0.354
glycan array binding signal (z-score) [17]: 3.6
glycan array binding signal (z-score) [18]: -0.174
glycan array binding signal (z-score) [19]: -0.334
glycan array binding signal (z-score) [20]: -0.167
glycan array binding signal (z-score) [21]: -0.81
glycan array binding signal (z-score) [22]: 3.94
glycan array binding signal (z-score) [23]: 7.69
glycan array binding signal (z-score) [24]: 2.81
glycan array binding signal (z-score) [25]: 2.6
glycan array binding signal (z-score) [26]: 1.4
